High-throughput results: PubChem, National Center for Advancing Translational Sciences (NCATS)
Shown are actives, neighbours in structure and some others; about 3% of the full set was active somewhere.
VDR inhibitor: inhibitors of human vitamin D receptor | P11473 | 400,000 compounds, 0.93% hits | Potency, µM, for the others: max response, negative = inhibition, usual class: inhibitors | VDR-SRC2-3 peptide fluorescence polarization, 2 h; also: % is scaled to controls: 0 for no effect and ±100 for the full control effect
Target sequence (P11473 whole entry, looked up): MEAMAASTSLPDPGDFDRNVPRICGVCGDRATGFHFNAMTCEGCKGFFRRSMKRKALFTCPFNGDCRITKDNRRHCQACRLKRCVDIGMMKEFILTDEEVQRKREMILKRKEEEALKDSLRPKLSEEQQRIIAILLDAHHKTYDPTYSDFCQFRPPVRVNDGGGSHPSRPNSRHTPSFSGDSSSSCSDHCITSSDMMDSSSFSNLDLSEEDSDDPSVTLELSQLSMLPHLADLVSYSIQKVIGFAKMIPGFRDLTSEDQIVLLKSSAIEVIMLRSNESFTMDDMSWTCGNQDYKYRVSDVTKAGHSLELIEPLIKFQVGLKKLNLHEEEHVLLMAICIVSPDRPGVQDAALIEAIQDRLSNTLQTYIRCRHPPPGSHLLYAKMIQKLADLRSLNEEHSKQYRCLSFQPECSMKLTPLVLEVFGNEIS
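Measured by FP: displacement of SRC2-3 coactivator peptide from VDR by library compounds, following a two-hour ambient incubation.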
USP1-UAF1 inh: blocks the human USP1/UAF1 deubiquitinase complex. AID 743255. O94782. 390,000 compounds, 0.23% hits. recombinant USP1/UAF1, Ub-Rhodamine cleavage fluorescence. Potency, µM (doses to about 57.1 µM), without a hit: top-dose activity change, negative = inhibition, actives largely listed as inhibitors; also: % is scaled to controls: 0 for no effect and ±100 for the full control effect; nearly all actives have a fitted effect of over 60% in size
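USP1/UAF1 complex at 1 nM was preincubated with compound for 15 min at room temperature, then Ub-Rho substrate (150nM final) was added. Fluorescence (480/540 nm) was read kinetically, 6 reads every 60 seconds.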
PLK1 PBD block: blocks phosphopeptide binding to human PLK1 polo-box domain; Potency, µM, for the others: max response, negative = inhibition, most hits filed as inhibitors; 360,000 compounds, 2.8% hits; Plk1 PBD binding of FITC phosphopeptide, fluorescence polarization; also: series mostly up to about 57 µM; % is scaled to controls: 0 for no effect and ±100 for the full control effect; nearly all actives have a fitted effect of over 65% in size
PTAP TSG101 blk: blocks PTAP/TSG101 interaction to inhibit HIV-1 budding. Q99816. Fluorescence polarization, FITC-PTAP peptide / Tsg101 binding. Potency, µM (highest dose often 115 µM), for the others: at the highest dose activity change, negative = inhibition, actives largely listed as inhibitors. 340,000 tested, under 10 active. AID 493005; active = well fitted inhibition curve with a large enough effect in the main read-out, with a control signal flat, not every such curve was filed as active; inconclusive = small, poorly fitted or top-dose-only effect, or effect the other way, or a change in a side signal; inactive = no such curve, though single readings can be large or run the other way; also: % of control where 0% means no effect
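Fluorescence anisotropy tracks displacement of a FITC-tagged PTAP peptide (50 nM) from the Tsg101 binding domain (10 uM), following a 20 min room-temperature incubation at pH 7.5.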
KAT2A inh: inhibitors of human GCN5L2 histone acetyltransferase | Q92830 | GCN5L2 HAT assay, ThioGlo1 CoA-SH fluorescence | Potency, µM (top dose mostly 58.9 µM), inactives show at the top dose activity change, negative = inhibition, hits mostly inhibitors | 390,000 compounds, 0.21% hits | AID 504327; also: % is scaled to controls: 0 for no effect and ±100 for the full control effect
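Fluorescence readout, Ex340nm/Em540nm: ThioGlo1 (50uM final) reacts with free CoA thiol released as 20nM GCN5L2 acetylates H3(1-25) peptide (75uM) using acetyl-CoA (70uM). Compound and enzyme sat 15 min beforehand; 20 min room-temperature reaction.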
* marks the source's active call; other numbers are inactive results; ? = inconclusive; . = not tested or not shown; ! = not active in a repeat; [ ] = dose if it differs, or a comment. Unless noted, calls follow the shape of the dose curve; as a rule, active = well fitted curve in the direction sought with a large enough effect; inconclusive = small, poorly fitted or top-dose-only effect, or another doubt; inactive = no such curve, though single readings can be large; an effect the other way counts as inactive or inconclusive. Potency is read from the fitted curve at half-maximal effect.

SMILES	VDR inhibitor	USP1-UAF1 inh	PLK1 PBD block	PTAP TSG101 blk	KAT2A inh
Fc1ccc(CNc2ncnc3c2c(-c2ccccc2)cn3-c2ccccc2)cc1	17.1%	-29.1%	.	.	4.1%
COc1ccc(F)cc1S(=O)(=O)N1CCCC(C)C1 (stereo unspecified)	-6.8%	-6.7%	-10.2%	-4.3%	0.3%
CCC(C)NC(=O)CSc1nc(-c2ccc(F)cc2)cc(C(F)(F)F)n1 (stereo unspecified)	?	-22.9%	.	.	-8.9%
Cc1ccc(-c2cc(NC(=O)CCl)n(-c3ccccc3)n2)cc1	?	-24.2%	26.7µM*	-5.7%	-3.0%
Cc1cc(C)cc(-n2nnc(-c3nc(-c4ccc5c(c4)OCO5)no3)c2C)c1	20.5%	-17.5%	.	.	-0.4%
Cc1cccc(NC(=O)CNC(=O)[C@H]2O[C@@H](n3ccc(N)nc3=O)[C@H](O)[C@@H]2O)c1C	.	.	-9.4%	.	.
CCc1c(C)sc(NC(=O)c2cc(-c3cccc(Cl)c3)on2)c1C#N	?	?	.	.	-12.5%
Cc1cccc(OCCOc2ccccc2C=C(C#N)C#N)c1	50.1µM*	?	-5.7%	0.0%	-4.2%
COc1ccc2cc(C3CC(c4cccs4)=NN3S(C)(=O)=O)c(Cl)nc2c1 (stereo unspecified)	-27.9%	-23.5%	6.7µM*	4.1%	-13.1%
Cc1ccc(S(=O)(=O)N/N=C2/CCCCC2C2CCCCC2)cc1[N+](=O)[O-] (stereo unspecified)	?	-10.6%	23.8µM*	0.6%	-4.6%
CN1CCc2c(sc3c2C(=O)NC(c2ccc4c(c2)OCO4)N3)C1 (stereo unspecified)	-8.0%	-14.8%	-4.1%	-9.0%	-11.7%
CCOc1ccc(C2C=C(c3ccc(C)cc3)Nc3nnnn32)cc1 (stereo unspecified)	0.0%	-11.4%	26.7µM*	-0.5%	-12.9%
CCC1CN(C(=O)N2CCC(C(=O)Nc3ccccc3OC)CC2)c2ccccc2O1 (stereo unspecified)	?	-21.3%	26.7µM*	-4.2%	1.4%
CCC(Sc1nc2ccccc2c2nc(CCc3c(C)n[nH]c3C)nn12)C(=O)Nc1ccc(F)cc1 (stereo unspecified)	2.9%	-24.6%	.	.	-2.7%
O=C(O)c1cccc(NC2=C(N3CCOCC3)C(=O)c3ccccc3C2=O)c1	70.8µM*	31.6µM*	-17.7%	-2.2%	10.7%
O=[N+]([O-])c1ccc(NC(=S)N/C(=N/CS(=O)(=O)c2ccccc2)c2ccccc2)cc1	-2.7%	-18.4%	18.9µM*	-3.0%	-16.8%
COc1ccccc1CN1C(=O)C(=O)c2cccc(C)c21	-0.8%	-12.8%	.	.	-7.8%
N#C/C(=C/c1ccc(F)cc1)C(N)=S	89.1µM*	-5.9%	29.9µM*	-1.7%	-10.6%
Cc1cccc(NC(=S)N/C(=N/S(=O)(=O)c2ccccc2)c2ccccc2)c1	89.1µM*!	-1.2%	23.8µM*	-2.4%	1.4%
Cc1ccc(-c2nn(-c3ccccc3)cc2/C=C2\SC(=S)N(CC(=O)O)C2=O)cc1	?	-16.9%	29.9µM*	-5.1%	?
CC(C)(C)OC(=O)N1CCC(c2c(C(=O)NCc3ccccc3)cnn2-c2cccc(F)c2)CC1	-1.6%	-7.5%	.	.	0.4%
CN(C)S(=O)(=O)c1cccc(NC(=S)Nc2cc(Cl)cc(Cl)c2)c1	-10.4%	-10.7%	?	-3.7%	-0.9%
COc1ccccc1NS(=O)(=O)c1cc(NC(=O)c2ccncc2)ccc1N1CCOCC1	-28.3%	-3.4%	13.4µM*	0.3%	-8.6%
CC(=O)c1ccc(NC(=O)Cn2c(=O)n(Cc3ccco3)c(=O)c3sc4ccccc4c32)cc1	-7.8%	-24.0%	.	.	-4.2%
Cc1ccc(C)c(N=Nc2ccc(O)c3ncccc23)c1	-10.3%	-3.9%	-19.0%	-1.2%	-2.6%
SMILES	VDR inhibitor	USP1-UAF1 inh	PLK1 PBD block	PTAP TSG101 blk	KAT2A inh
C=C1CCN(C(C)C(=O)OCc2ccc(C)cc2)S(=O)(=O)c2ccccc21 (stereo unspecified)	-4.2%	.	.	.	.
CCCCN(C)CCCNC(=O)c1ccc2nc(N3CCCCC3)sc2c1	-7.9%	?	.	.	-2.2%
Cc1ccc(S(=O)(=O)N2[C@@H](c3ccc(C(C)(C)C)cc3)C(C(=O)O)=CC[C@H]2c2cccs2)cc1	-7.8%	-12.5%	23.8µM*	-3.9%	-22.8%
COc1cc(/C=C2/C(=O)NN(c3ccc(Cl)c(Cl)c3)C2=O)cc([N+](=O)[O-])c1O	56.2µM*	?	11.9µM*	-12.8%	-6.1%
C[C@@H](NC(=O)[C@@H]1Cc2ccccc2CN1)C(=O)NC1CCCCC1	5.0%	-18.6%	-9.0%	0.5%	-7.7%
CC(=O)Oc1cccc(/C=C2\C=C(c3ccc(C)cc3)OC2=O)c1	?	-10.1%	18.9µM*	2.2%	-3.3%
COc1ccccc1NC(=O)Cc1nnc(SCC(=O)Nc2ccc(F)cc2F)n1C	10.1%	-12.5%	-1.7%	-4.0%	-0.6%
O=c1c2ccccc2sn1-c1nccs1	3.98µM*	-6.6%	2.38µM*	-1.8%	3.16µM*
Cc1cccc2sc(=S)[nH]c12	.	.	21.2µM*	.	.
COc1ccc(-c2nc3cnc(N(C)C)nc3n(CCc3ccccc3)c2=O)cc1	3.2%	.	.	.	-12.7%
C=CCOC(=O)C(=O)/C=C/c1ccc2c(c1)Cc1ccccc1-2	22.4µM*	-21.8%	?	1.7%	0.7%
O=C(NCC(=O)N1CCN(C(=O)c2ccco2)CC1)c1ccc(Br)cc1	-24.6%	-6.5%	21.2µM*	-13.7%	-19.8%
CCC(=O)Nc1ccc(S(=O)(=O)NCc2cccn2Cc2cccc(C)c2)cc1	16.4%	-6.6%	.	.	3.5%
CSc1nnc2c3ccccc3n(CCc3ccccc3)c2n1	-6.5%	-17.9%	-11.4%	-5.8%	-6.3%
CCCCCCCCNC1=CC(=O)CC(C)(C)C1	2.6%	-11.0%	0.6%	-0.5%	-3.0%
CC(Oc1cccc(Cl)c1)C(=O)NCc1ccc(S(N)(=O)=O)cc1 (stereo unspecified)	?	-11.1%	18.9µM*	-4.8%	-8.7%
O=C(CSc1nc2ccccc2c(=O)n1Cc1ccccc1)Nc1ccc(Br)cc1C(=O)O	?	?	10.6µM*	-5.0%	?
COc1ccccc1CNC(=O)c1cn(C)c(=O)c2cc(OC)c(OC)cc12	?	-17.0%	18.9µM*	-4.8%	-6.8%
Cc1cc(C(=O)COC(=O)c2cccnc2Cl)c(C)n1CC1CCCO1 (stereo unspecified)	89.1µM*	-18.7%	1.9%	-1.1%	-2.0%
O=C(CNC(=O)c1ccc(Cl)cc1)Nc1ccc(S(=O)(=O)Nc2ncccn2)cc1	5.5%	-15.9%	-2.8%	1.4%	-5.4%
CCNc1ccc(C(=O)O)cc1N	79.4µM*	-4.5%	-2.5%	0.3%	-2.4%
O=C(Nc1ccc(NC(=O)c2cccs2)cc1)c1ccco1	0.5%	-18.1%	-3.2%	-1.6%	-7.5%
Cc1ccsc1/C=C(\C#N)C(=O)NC1CCS(=O)(=O)C1 (stereo unspecified)	-0.8%	-7.1%	-4.0%	-7.0%	-10.5%
